# Measurements taken from PubChem BioAssay AID435003 (Sanford-Burnham Center for Chemical Genomics, 2010).
# In all, about 330,000 compounds went through this assay and about 1,700 (0.52%) were called active. The sample holds actives, similar compounds and a random draw of the others, so the mix is not that of the screen. No stated cut-off is given here; in the data, active means inhibition above about 50%; inactive means the rest.
# Assay: inhibitors of induced NF-kB luciferase reporter, primary screen, TCR NF-kB activation inhibitor project, cell-based, luminescence, uHTS (AID 435003)
# Conditions: Jurkat, PMA/ionomycin-induced NF-kB luciferase reporter, at 4 µM, stronger effect = higher value
row,Compound,inhibition
1,CSc1ccc(NC(=O)N2CC(C)OC(C)C2)cc1 (stereo not given),21.7% (inactive)
2,COc1ccccc1NS(=O)(=O)c1ccc(C(=O)N2CCN(c3ccccc3O)CC2)cc1,-3.42% (inactive)
3,CCNC(=S)N(CCc1c(C)[nH]c2ccc(C)cc12)Cc1ccco1,-0.351% (inactive)
4,Cc1ccc2[nH]c(=O)c(CC(=O)O)c(-c3ccccc3)c2c1,-0.374% (inactive)
5,CC(C)(C)Nc1c(-c2cccs2)nc2ccccn12,-10.6% (inactive)
6,N/C(=N\OC(=O)Cc1ccccc1[N+](=O)[O-])c1ccc(Br)cc1,1.58% (inactive)
7,Oc1c(Br)cccc1/C=N/Nc1c(F)c(F)c(F)c(F)c1F,2.14% (inactive)
8,O=C(Nc1cccc(S(=O)(=O)N2CCCC2)c1)c1cncc(Br)c1,1.27% (inactive)
9,Cc1ccc(O)c(NC(=O)COc2cc(C)ccc2C)c1,61.3% (active)
10,O=S(=O)(NCCc1ccc(F)cc1)c1cccc2cccnc12,2.69% (inactive)
11,Cc1ccc(C(=O)OCC(=O)Nc2ccc(Cl)cn2)cc1S(=O)(=O)N1CCOCC1,3.39% (inactive)
12,Cc1c(C)c(C)c(S(=O)(=O)N2CCC3(CC2)OCCO3)c(C)c1C,-2.3% (inactive)
13,Cc1ccc(O)c(NC(=S)NC(=O)COc2ccc(Br)cc2)c1,14.2% (inactive)
14,COC(=O)Cn1cnc2scc(-c3ccc(C)c(C)c3)c2c1=O,11.8% (inactive)
15,COc1ccc(CC(=O)Nc2nc(-c3ccc(F)c(F)c3)cs2)cc1OC,55.3% (active)
16,CCOc1ccc(/C=N/NC(N)=S)cc1,-13% (inactive)
17,CCOc1ccccc1OCCCNCc1ccccc1,-8.28% (inactive)
18,COc1ccc(/C(C)=N\NC(=O)c2ccc(-c3ccccc3)cc2)c(F)c1,-14.4% (inactive)
19,Cc1ccc(S(=O)(=O)NC2CCCCCC2)cc1,-18.9% (inactive)
20,CCNC(=O)c1cccc(NC(=O)C2CC(=O)N(CCc3ccccc3)C2)c1 (stereo not given),8.87% (inactive)

row,Compound,inhibition
1,N/C(=N\OC(=O)c1ccc2c(c1)OCO2)c1ccc(Br)cc1,-102% (inactive)
2,COc1ccccc1N1CCN(S(=O)(=O)c2ccc(Cl)cc2)CC1,-16.1% (inactive)
3,COCc1cc(C)nc(Nc2cc(C)ccc2C)c1C#N,6.05% (inactive)
4,Cc1cccc(CNS(=O)(=O)c2ccc(-c3cnc(C4CC4)o3)cc2)c1,5.99% (inactive)
5,Nc1c(C(=O)Nc2ccc3c(c2)OCCO3)nnn1Cc1ccccc1,-98.1% (inactive)
6,O=C(Nc1ccc(Br)cc1)c1cccc(NC(=O)C2C3CC4OC(=O)C2C4C3)c1 (stereo not given),-6.94% (inactive)
7,OCCCNc1nccc(-c2cc(Nc3cccc(Cl)c3)ncn2)n1,98.5% (active)
8,CCOc1ccc(N/C=C/C(=O)c2cc(OC)c(OC)c(OC)c2)cc1,44.3% (inactive)
9,CC(=NCc1ccco1)c1c(C(F)(F)F)[nH]n(-c2nc3ccccc3s2)c1=O,-104% (inactive)
10,Cc1ccsc1-c1nc(CSCC(=O)NCCN2CCCC2)c(C)o1,-7.15% (inactive)
11,O=C1CC(N2CCN(C(c3ccccc3)c3ccccc3)CC2)C(=O)N1 (stereo not given),4.97% (inactive)
12,O=C(CN1C(=O)c2ccccc2S1(=O)=O)NC1CCCCC1,-1.51% (inactive)
13,COCCNC(=O)c1ccc(Cn2c(SCC(=O)NCC3CCCO3)nc3ccc(Br)cc3c2=O)cc1 (stereo not given),23.7% (inactive)
14,O=C(COC(=O)c1ccccc1O)NCc1ccco1,-0.428% (inactive)
15,O=C(N/N=C/c1cccc(O)c1)c1cc2c(ccc3ccccc32)o1,7.99% (inactive)
16,O=C(CSc1nnc(Nc2ccccc2F)s1)NC1CCCC1,-19.9% (inactive)
17,O=C(O)CCCCCNc1ncnc2ccc(Br)cc12,5.8% (inactive)
18,Cc1nnc(N/N=C/c2ccccn2)[nH]c1=O,58.1% (active)
19,Cc1ccc(S(=O)(=O)N2CCN(C(=O)Cc3sc(C)nc3-c3ccc(F)cc3)CC2)c(C)c1,0.534% (inactive)
20,Cc1ccc2nc(-c3ccccn3)cc(C(=O)Nc3ccc4c(c3)OCO4)c2c1,11.1% (inactive)

row,Compound,inhibition
1,O=S(=O)(c1ccc(Sc2nnc3ccccn23)nc1)N1CCOCC1,-12% (inactive)
2,O=C(COCc1cc(-c2ccc3c(c2)OCO3)on1)N1CCN(c2cccc(Cl)c2)CC1,3.84% (inactive)
3,CCC/C=C(\CCC)C(NC(=O)Cc1ccccc1)c1ccc(C(=O)OC)cc1 (stereo not given),25.8% (inactive)
4,COC(=O)c1sccc1NC(=S)Nc1ccc(C)cc1,-16.1% (inactive)
5,COc1ccc(C(=O)NC2CCCc3c2cnn3-c2cccc(C)c2C)c(OC)n1 (stereo not given),29.1% (inactive)
6,C/C(CC(O)(/C=N/O)c1ccccc1)=N\O (stereo not given),-6.87% (inactive)
7,CCn1c(/C=C/c2ccc([N+](=O)[O-])o2)nc2ccccc2c1=O,54.7% (active)
8,Oc1ccc(/C=N/Nc2ccc(C(F)(F)F)cn2)cc1O,59.5% (active)
9,CCCC(=O)Nc1nc2ccc(NC(=O)c3cccnc3)cc2s1,40.8% (inactive)
10,CCCCCCCCn1c2c(c(=N)c3c1CCC3)CCCC2,89.5% (active)
11,COC(=O)C1=NN(c2ccccc2)C2C(=O)N(c3ccccc3OC)C(=O)C12 (stereo not given),25.7% (inactive)
12,COc1ccccc1-c1nnc2n1N=C(c1ccc(OC(F)F)c(OCC3CC3)c1)CS2,21.8% (inactive)
13,COc1ccccc1C1C2=C(COC2=O)Nc2cc3c(cc21)OCO3 (stereo not given),70.3% (active)
14,Nc1c(-c2ccc(F)cc2)cnn1C1CCS(=O)(=O)C1 (stereo not given),-7.3% (inactive)
15,CC1Cc2cc(/C(O)=C3\C(=O)C(=O)N(Cc4cccnc4)C3c3ccccc3F)ccc2O1 (stereo not given),-14.7% (inactive)
16,Cc1cccc(NS(=O)(=O)c2ccc(-c3cnc(C4CC4)o3)cc2)c1,54.1% (active)
17,CC1(C)OC(=O)N2CCc3ccccc3C21C (stereo not given),11.5% (inactive)
18,C=CCN(c1ccc(C(N)=O)cc1)S(C)(=O)=O,-12.3% (inactive)
19,O=C(/C=C/c1ccc([N+](=O)[O-])o1)NNC(=O)c1ccc(F)cc1,75.6% (active)
20,COc1ccc(C(=O)NCC(=O)N/N=C/c2ccc([N+](=O)[O-])o2)cc1OC,8.93% (inactive)
